Among the data in ChEMBL document CHEMBL4513216, “Probing the Open Global Health Chemical Diversity Library for Multistage-Active Starting Points for Next-Generation Antimalarials” (ACS Infect Dis, 2020) are INHIBITION values, retold here.

The whole screen tested about 69,000 compounds, of which about 8,600 (12%) showed an effect of 50% or more. For the sample, strong results were picked, then their nearest neighbours and some compounds at random.

The experiment has as its system Plasmodium berghei. The experiment in a line: Screen against P. berghei liver stage (PbLuc), transformed with Luciferase, at 10uM. The experiment is classed as functional, HepG2. As to conditions: tested at 10 uM.
Regarding `CCc1nc2c(N3CCC4(CC3)CNC(=O)C4)ncnc2o1`, the INHIBITION is reported as 9.91%.

Consider `COc1ccc(C(=O)Nc2c(C(=O)N(C)C)nn(C)c2C)cc1`, for which the INHIBITION is 61.5%.

With `Fc1cccc(Cc2cncc(C3CCCN3C3CCOCC3)n2)c1` (configuration not stated), the INHIBITION is reported as 41.1%.

As for `N#Cc1cccc(NC(=O)CCn2nc(-c3cccs3)oc2=O)c1`, the INHIBITION is reported as 38.8%.

Consider `CC(C)c1cc(CN2CCC(CC(=O)O)CC2)no1`, for which the INHIBITION was 53%.

Regarding `CNCc1cc(F)ccc1Oc1ccc(F)cc1`, the INHIBITION was found to be 29.3%.

For the compound `Cn1nc(Cn2ccnc2)c2c1CN(C(=O)c1ccoc1)C2`, the INHIBITION is reported as 47.4%.

`Cc1cc(C)n(CCCNC(=O)C(C)NC(=O)CC2CCCCC2)n1` (configuration not stated): the INHIBITION is recorded as -7.98%.

As for `CC1CN(C)CCN1C(=O)c1cnc2onc(CC(C)(C)C)c2c1` (configuration not stated), the INHIBITION was determined as 53.9%.

Take `Cc1ccc(CN2CCN(C(=O)CCc3nc(Cl)n[nH]3)CC2=O)cc1`: the INHIBITION was 29.4%.

On to `Cc1ccc2c(n1)N(C)CCN(C(=O)NC(C)C)C2`, for which the INHIBITION came to 23.6%.

`O=c1[nH]c(-c2ccncc2)ncc1-c1ccnc(N2CCOCC2)n1`: the INHIBITION is on record as 18.9%.

Turning to `CN(CCCO)Cc1cc(Cl)ccc1OCC(O)CN1CCCCCC1` (configuration not stated), the INHIBITION was -50.7%.

Consider `CCOc1ncccc1CNC(=O)Nc1ccccc1`, for which the INHIBITION amounted to 31.3%.

`Cc1ccc(C)c(NC(=O)Nc2c[nH]c(=O)[nH]c2=O)c1`: the INHIBITION is 29.2%.

For `Fc1cccc(C2CCCCN2Cc2nc(-c3cnccn3)no2)c1` (configuration not stated), the INHIBITION is -12.6%.

`COCCN(C)C1COC2(CCN(Cc3cccc(F)c3)CC2)C1` (configuration not stated): the INHIBITION is on record as 26.4%.

`Cc1cc(Cc2ccc(S(=O)(=O)N3CCOCC3)cc2)c(=O)[nH]n1`: the INHIBITION is 19.8%.

Turning to `CCOC1CCN(C(=O)CN(C)c2cnccn2)CC1`, the INHIBITION is given as 26.083%.

In the case of `CC(C)(C)NC(=O)CN1CCCC(c2ccc(C(=O)O)cc2)C1` (configuration not stated), the INHIBITION was 26.9%.

In the case of `COCCCN1CC2(CCN(C(=O)c3ncc(F)cc3F)CC2)CC1=O`, the INHIBITION was 58.1%.

As for `CN(CC1CCOC1)c1ncc(Br)cn1` (configuration not stated), the INHIBITION is on record as 12.8%.

For `CSCCCN1C[C@H](NC(=O)c2ccc(CO)cc2)[C@@H](C2CC2)C1`, the INHIBITION was 0.72%.

Consider `O=C(CN1C(=O)c2ccccc2CS1(=O)=O)c1ccc(Cl)cc1`, for which the INHIBITION was 55.4%.

For `c1cc(CN2CCO[C@H]3[C@H](OCC4CCCC4)CC[C@@H]32)ccn1`, the INHIBITION is on record as 62.6%.

Turning to `Fc1ccc(CN2C[C@@H]3OCCN(CCN4CCCC4)[C@@H]3C2)cc1`, the INHIBITION was 11.3%.

Take `O=C(O)c1ccn(-c2ccccc2NC(=O)c2ccccc2Cl)n1`: the INHIBITION was 4.1%.

Take `CCCC(=O)N1CCC(C(=O)NCCNc2ncccn2)CC1`: the INHIBITION is recorded as 21.6%.

For `COc1ccccc1OCCCc1cc(C)nc(N)n1`, the INHIBITION was -16.7%.

Turning to `Cc1ccc(C#N)c(N2CCC3(CCCN(C4CCOCC4)C3=O)C2)n1` (configuration not stated), the INHIBITION is on record as -20.8%.

For `N#Cc1ccc(S(=O)(=O)Nc2cnn(C3CCOCC3)c2)cc1`, the INHIBITION was 5.51%.

For the compound `COc1ncc(-c2ccc(C(N)=O)cc2)c(OC)n1`, the INHIBITION was 9.41%.

On to `Cc1cccc(OCCNC(=O)CN2CCCC2Cn2cncn2)c1` (configuration not stated), for which the INHIBITION is reported as 12.7%.

With `c1ccc(-c2nc(CNC3CCCN(c4cccnn4)C3)no2)cc1` (configuration not stated), the INHIBITION was 48.4%.

For `CCc1ocnc1C(=O)N1CCCC1c1noc(C2CC2)n1` (configuration not stated), the INHIBITION was 34.2%.

As for `COCCN(Cc1ccccc1Cl)c1nc(CCN)nc2ccccc12`, the INHIBITION was 47.3%.

For `CCc1cc(C(=O)N2CC[C@@H](c3ccc4c(c3)OCO4)[C@H](O)C2)[nH]n1`, the INHIBITION is given as -5.22%.

`c1cncc(CN2CCCn3nnc(CN4CCCC4)c3C2)c1`: the INHIBITION turned out to be -19.8%.

Turning to `O=C(CCn1cccn1)NCCOc1ccc2c(c1)OCO2`, the INHIBITION is -13.9%.

Take `Cc1ccccc1N1CCN(C(=O)c2ncc(F)cc2F)C(C)C1` (configuration not stated): the INHIBITION is listed as 33%.

Consider `Cc1nc(CN(C)C(=O)Nc2cccc(C)c2C)no1`, for which the INHIBITION was 28.1%.

Regarding `O=C(CCC(F)(F)F)N1CCCC(c2ncc[nH]2)C1` (configuration not stated), the INHIBITION was -0.71%.

Take `COCCN1C(=O)CC[C@@H]2[C@H]1CCN2Cc1cccc(C#N)c1`: the INHIBITION is 27.6%.

Regarding `Cc1noc(-c2ccnc(N3CCC(N4CCCC4)CC3)c2)n1`, the INHIBITION is listed as 48.5%.

On to `CCN1CC2(CC1=O)CN(Cc1cccs1)CCN(C(=O)C(C)C)C2` (configuration not stated), for which the INHIBITION was found to be -9.76%.

Take `Cc1cccc(CNC2CCCc3c2cnn3C)c1` (configuration not stated): the INHIBITION worked out at 25.1%.

On to `Cn1ncc2c(N3CCCC(C)(O)C3)nc(C(C)(C)C)nc21` (configuration not stated), for which the INHIBITION was 19.2%.

`CN(C)c1ncc(CN2CCOC(C(=O)Nc3ccccc3)C2)cn1` (configuration not stated): the INHIBITION was determined as 23.9%.

Turning to `CCCN1Cc2cc(Br)ccc2OCC1=O`, the INHIBITION came out at 68%.

Regarding `NC(=O)c1cc2c(nc1CCOc1ccc(F)cc1)CCC2`, the INHIBITION is listed as 31.2%.

`CC(C)c1cc(C(=O)N2CC[C@@H](c3ccc4c(c3)OCO4)[C@H](O)C2)[nH]n1`: the INHIBITION was 15.6%.

Turning to `O=C(c1cscn1)N1CCC[C@]2(C[C@@H](OCC3CC3)CO2)C1`, the INHIBITION is 36.9%.

For the compound `NC(=O)c1cc(C2CCCN(CCc3ccccn3)C2)n[nH]1` (configuration not stated), the INHIBITION is reported as 28.7%.

`CN1CCCCC1c1ncc2c(n1)CCN(Cc1ccc(Cl)c(F)c1)C2` (configuration not stated): the INHIBITION came out at 58.1%.

For `Cc1cnn(CCNCc2csc(-c3ccco3)n2)c1`, the INHIBITION is on record as -4.9%.

In the case of `CC(OCC1CC1)C(=O)Nc1ncccc1I` (configuration not stated), the INHIBITION came out at 50.4%.

`CN(Cc1cccnc1)[C@@H]1CN(Cc2nccn2C)[C@@H]2CCCO[C@H]12`: the INHIBITION was -27%.

Turning to `COc1cccc(C(O)CN2CCN(C(=O)CCC(C)C)CC2)c1` (configuration not stated), the INHIBITION is listed as 55.4%.

As for `Cc1cc(C(=O)NC2CCCc3c2cnn3-c2cccc(C)c2C)[nH]n1` (configuration not stated), the INHIBITION is given as 91%.

For `Cc1cnn(CC2CCCN2C(=O)Cc2c(C)nc(C)[nH]c2=O)c1` (configuration not stated), the INHIBITION was 31.8%.

Consider `CN(Cc1ccccc1)C1COC2(CCN(Cc3nccs3)CC2)C1` (configuration not stated), for which the INHIBITION is 37%.

For `CN(Cc1cccc2ncccc12)C(=O)CCn1ccc(=O)[nH]c1=O`, the INHIBITION was 30.9%.

For `O=C(NCc1ccoc1)c1ccc(C2CCCN2CC2CCOCC2)s1` (configuration not stated), the INHIBITION is 22.7%.

Turning to `OCC1(CCOc2ccccc2)CCCN(c2ccc(Cl)cn2)C1` (configuration not stated), the INHIBITION turned out to be 83.3%.

`CN1CC2(CCN(C(=O)c3ccc(-n4cnnc4)cc3Cl)CC2)OC1=O`: the INHIBITION was found to be -6.01%.

For `COCCNC(=O)c1ccc(NCc2csc(C)n2)cc1Cl`, the INHIBITION is given as 16%.

Take `O=S1(=O)C[C@@H]2[C@H](C1)N(Cc1ncc[nH]1)CCN2CCCc1ccccc1`: the INHIBITION worked out at 34.275%.
